Values joined by “and” are separate entries in the source; they are usually repeats but may differ in a detail not shown here. Equal values may be shown once. Results filed as inconclusive are left out. Unmarked numbers belong to inactive results. Active and inactive are the calls of the source. The call rests on the fitted dose curve; in most records, active means well fitted cell-killing curve with a large enough effect; inconclusive means small, poorly fitted or top-dose-only effect; inactive means no such curve, though single readings can be large or run the other way.
assay: qHTS of pediatric cancer cell lines to identify multiple opportunities for drug repurposing: Primary screen for NB1643 cells (AID 1347099); conditions: NB1643 neuroblastoma viability, CellTiter-Glo luminescence, 48 h; series mostly up to 46 µM; activity change, negative = cytotoxic: at the top concentration; further: nearly all actives have a fitted effect of over 50% in size;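 on activity change, negative = cytotoxic: plate controls were DMSO neutral control for no effect and bortezomib positive control for full effect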
In short: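 Plated cells (500-1,000 per well, growth media) were allowed to settle for 5 hours, treated with compound dilutions for 48 hours, then lysed with CellTiter-Glo for 15 min at room temperature before luminescence reading.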
Potency means the concentration at half of the fitted maximal effect.

SMILES | Potency | activity change, negative = cytotoxic
Cc1cc2c(C(C)C)c(O)c(O)c(C=O)c2c(O)c1-c1c(C)cc2c(C(C)C)c(O)c(O)c(C=O)c2c1O | 8.41 µM (active) and 7.43 µM (active) | 
NS(=O)(=O)c1cc2c(cc1Cl)NC=NS2(=O)=O | inactive | 
COc1cc2c(cc1OC)CN(CCc1ccc(NC(=O)c3cccc4c(=O)c5cccc(OC)c5[nH]c34)cc1)CC2 | 7.43 µM (active) | 
CC1(C)SCCN(S(=O)(=O)c2ccc(OCC#CCO)cc2)[C@@H]1C(=O)NO |  | -3.71%
CCCc1nc2c(C)cc(-c3nc4ccccc4n3C)cc2n1Cc1ccc(-c2ccccc2C(=O)O)cc1 |  | -7.14%
CC(C)NCC(O)COc1ccc(COCCOC(C)C)cc1 (centres undefined) | inactive | 
NCCc1ccc(O)c(O)c1 |  | 0%
Oc1ccc(C2CNCCc3c2cc(O)c(O)c3Cl)cc1 (centres undefined) | inactive | 
CCC(C)n1ncn(-c2ccc(N3CCN(c4ccc(OC[C@H]5CO[C@](Cn6cncn6)(c6ccc(Cl)cc6Cl)O5)cc4)CC3)cc2)c1=O (some centres undefined) |  | 1.1%
CCc1ccc(CCOc2ccc(CC3SC(=O)NC3=O)cc2)nc1 (centres undefined) |  | -1.19%
O=c1n(CCCN2CCN(c3cccc(Cl)c3)CC2)nc2ccccn12 | inactive | 
CNC(=O)c1ccc(N2C(=S)N(c3ccc(C#N)c(C(F)(F)F)c3)C(=O)C2(C)C)cc1F |  | 19.9%
Cc1cnc(NC(=O)C2=C(O)c3ccccc3S(=O)(=O)N2C)s1 |  | 12.4%
Nc1ccc(S(=O)(=O)Nc2ccnn2-c2ccccc2)cc1 |  | 13.3% [at 16.1 µM]
NC(=O)c1cnccn1 |  | 0.917%
CCCCNc1cc(C(=O)O)cc(S(N)(=O)=O)c1Oc1ccccc1 | inactive | 
Cc1ccccc1C(OCCN(C)C)c1ccccc1 (centres undefined) | inactive | 

SMILES | Potency | activity change, negative = cytotoxic
Cc1[nH]c(=O)c(C#N)cc1-c1ccc2nccn2c1 |  | 14.5%
OC(CCN1CCCCC1)(c1ccccc1)C1CC2C=CC1C2 (centres undefined) | inactive | 
NC(=O)c1ccc(I)c([N+](=O)[O-])c1 |  | -34.9%
CC(c1cc2ccccc2s1)N(O)C(N)=O (centres undefined) | inactive | 
O=C1CCC(N2C(=O)c3ccccc3C2=O)C(=O)N1 (centres undefined) | inactive | 
O=C(O)COCCN1CCN(C(c2ccccc2)c2ccc(Cl)cc2)CC1 (centres undefined) |  | -8.29%
CC(C)(Sc1ccc(CCN(CCCCC2CCCCC2)C(=O)NC2CCCCC2)cc1)C(=O)O | 14.8 µM (active) | 
Clc1cccc(Cl)c1NC1=NCCN1 | inactive | 
CC(C[N+](C)(C)C)OC(N)=O (centres undefined) | inactive | 
CS(=O)(=O)c1cccc(CNc2nc(Nc3ccc4c(c3)CCC(=O)N4)ncc2C(F)(F)F)c1 | 16.6 µM (active) | 
CC(=O)Oc1ccccc1C(=O)O | inactive | 
O=C(O)CCc1ccc(NCc2cccc(Oc3ccccc3)c2)cc1 |  | -14.3%
CC(C)(C)NCC(O)c1ccc(O)c(CO)c1 (centres undefined) | inactive | 
c1ccc([C@H]2CN3CCSC3=N2)cc1 |  | -0.636%
C[C@]12CCC(=O)C=C1CC[C@@H]1[C@@H]2[C@@H](O)C[C@@]2(C)[C@H]1CC[C@]2(O)C(=O)CO |  | 4.69%
CNC[C@H](O)c1cccc(O)c1 | inactive | 
N[C@@H]1CONC1=O |  | 29.5%

Reference: PubChem BioAssay (NCATS)
